mHTT CaM bind – inhibitors of human mutant huntingtin-calmodulin interaction | AID 1671202 | hit rate 3.6% among 190,000 | P42858 | inhibition, % at 15 µM | AlphaScreen His-mHTT/GST-CaM binding, luminescence
Pf apPOL block – Pf-apPOL DNA polymerase inhibition; Recombinant Pf-apPOL, molecular beacon fluorescence, 1.5 h; inhibition, % at 10 µM; hit rate 0.25% among 210,000
Numbers stand for hits; ! = not active in a repeat. This is a sample that favours compounds with a hit; in the whole collection about 3.5% have one here. Cut-off read from the data, not from the text of the source: active = inhibition above about 50%; inactive = the rest.

For Cc1ccccc1S(=O)(=O)NCc1nc2cccnc2n1C(C)C the results were mHTT CaM bind inactive and Pf apPOL block inactive.
CC1CCCC(C)N1C(=C(Cl)Cl)C(=C1SCCS1)[N+](=O)[O-] (centres undefined) was read as mHTT CaM bind 72.0 and Pf apPOL block inactive.
`COc1ccc(CCNc2oc(COc3ccc(OC)cc3)nc2C#N)cc1` gave mHTT CaM bind inactive and Pf apPOL block inactive.
For COc1ccc(N2C(c3ccsc3)=Cc3cc4c(cc3C2c2c[nH]c3ccccc23)OCO4)cc1 (centres undefined) the results were mHTT CaM bind 70 and Pf apPOL block inactive.
Screening O=C(O)C1CSC(c2ccc(Cl)c(Cl)c2)N1 (centres undefined) returned mHTT CaM bind inactive and Pf apPOL block inactive.
COc1ccc2oc(=O)c(C(=O)Nc3ccc(F)cc3)cc2c1 was read as mHTT CaM bind inactive and Pf apPOL block inactive.
`COc1cccc(CN2CCc3c(cc(C(=O)Nc4ccccc4OC)n3C)C2)c1` gave mHTT CaM bind 88 and Pf apPOL block inactive.
CC(=O)N1c2c(cc(Br)cc2S(=O)(=O)N2CCc3ccccc32)CC1C (centres undefined) was read as mHTT CaM bind inactive and Pf apPOL block inactive.
COc1ccccc1NC1=CC(=NS(=O)(=O)c2cccs2)c2ccccc2C1=O was read as mHTT CaM bind 91 and Pf apPOL block inactive.
For C=CCOC(=O)COc1ccc2oc(=O)c(-c3cc(OC)ccc3OC)c(C)c2c1 the results were mHTT CaM bind inactive and Pf apPOL block inactive.
COc1cc(C=NNC(=O)C(C)n2nnc(N3CCOCC3)n2)cc(OC)c1OC (centres undefined) was read as Pf apPOL block inactive.
Screening Cc1cccc(C(=O)Nc2nccn(-c3ccc(Br)cc3)c2=O)c1 returned mHTT CaM bind inactive and Pf apPOL block inactive.
For CCc1csc(-c2ccc(N3CCN(C(=O)c4ccccc4)CC3)nc2)n1 the results were mHTT CaM bind inactive and Pf apPOL block inactive.
Screening COc1cccc(-c2nc(C3CCN(C(=O)c4ccc(C)s4)CC3)no2)c1 returned mHTT CaM bind inactive and Pf apPOL block inactive.
For Cc1ccc2ncc(C(=O)Nc3ccc(Br)c(C)c3)c(=O)n2c1 the results were mHTT CaM bind inactive and Pf apPOL block inactive.
COc1ccc(CC(=O)N2CCC(c3nc(C(=O)N4CCCC4)c(C)o3)CC2)cc1Cl was read as mHTT CaM bind inactive and Pf apPOL block inactive.
Screening CCOC(=O)ON1C(=O)c2ccccc2N2COc3ccccc3C12 (centres undefined) returned mHTT CaM bind 100.
CCC(C(=O)N1CCc2cn(CCOC)c3cccc(c23)C1)c1ccccc1 (centres undefined) was read as mHTT CaM bind 63 and Pf apPOL block inactive.
CC(C(=O)NCCN(C)C)C1CCN(S(=O)(=O)c2ccc(Cl)s2)CC1 (centres undefined) was read as mHTT CaM bind inactive and Pf apPOL block inactive.
`COc1cc(C(c2c[nH]c3ccccc23)c2c[nH]c3ccccc23)ccc1O` gave mHTT CaM bind 100 and Pf apPOL block inactive.
`Cc1ccc(CNc2ccc3[nH]ncc3c2)cc1` gave mHTT CaM bind 82.4 and Pf apPOL block inactive.
`COc1cccc(C(=O)NCCc2cc3c(OC)ccc(OC)c3[nH]c2=O)c1OC` gave mHTT CaM bind inactive and Pf apPOL block inactive.
Screening CCC(CC)C(=O)N1CCc2c(c(C(=O)NCc3cccc(C)c3)nn2C)C1 returned mHTT CaM bind inactive and Pf apPOL block inactive.
For OC(COc1ccc(C23CC4CC(CC(C4)C2)C3)cc1)CN1CCOCC1 (centres undefined) the results were mHTT CaM bind inactive and Pf apPOL block inactive.
For O=C(O)COc1ccccc1O the results were mHTT CaM bind 94! and Pf apPOL block inactive.
`COc1cccc(OCCCCn2ccnc2C)c1` gave mHTT CaM bind inactive and Pf apPOL block inactive.
`CCSc1nnc2c(n1)OC(c1cc3c(cc1[N+](=O)[O-])OCO3)Nc1ccccc1-2` (centres undefined) gave mHTT CaM bind 53 and Pf apPOL block inactive.
For CCN1CCN(c2ncc3c(n2)CCN(Cc2cc(OC)ccc2OC)C3)CC1 the results were mHTT CaM bind inactive and Pf apPOL block inactive.
`C=CCOc1ccc(/C=C2/C(=O)ON=C2C)cc1OC` gave mHTT CaM bind 87.0 and Pf apPOL block inactive.
`COc1ccc(NC(=O)/C=C/c2ccc(Cl)cc2)cc1` gave Pf apPOL block inactive.
For Cn1nc(COCc2ccccc2F)c2c1CCN(C(=O)c1ccccc1)C2 the results were mHTT CaM bind inactive and Pf apPOL block inactive.
`O=C(c1cc(F)c(F)cc1Cl)N1CCN(c2ccc([N+](=O)[O-])c3cccnc23)CC1` gave mHTT CaM bind 50 and Pf apPOL block inactive.
`COc1ccc(C2=CC(c3ccccc3)n3nc(CCCO)nc3N2)cc1` (centres undefined) gave mHTT CaM bind inactive and Pf apPOL block inactive.
Screening Cc1cccc(-n2ccnc2SCC(=O)Nc2cccc(C(F)(F)F)c2)c1 returned mHTT CaM bind inactive and Pf apPOL block inactive.
For O=C(Nc1ccc2c(c1)OCO2)N1CC2CCCN2c2ccccc21 (centres undefined) the results were mHTT CaM bind 80.9 and Pf apPOL block inactive.
For N#Cc1ccc(NC(=O)CN2CCC(c3nc(-c4ccc(F)cc4)no3)CC2)cc1 the results were mHTT CaM bind inactive and Pf apPOL block inactive.
Screening Cn1c(=O)c(N2CCN(C(=O)Cc3cccc(Cl)c3)CC2)nc2ccncc21 returned mHTT CaM bind inactive and Pf apPOL block inactive.
For COCc1cc(C)c2c(N)c(C(=O)c3ccc(Cl)cc3Cl)sc2n1 the results were mHTT CaM bind inactive and Pf apPOL block inactive.
For CCOc1ccc(/C=C2\CN(C)C/C(=C\c3ccc(OCC)c(OC)c3)C2=O)cc1OC the results were mHTT CaM bind inactive and Pf apPOL block inactive.
Screening CCC(=O)N1CCc2c(c(C(=O)NCc3ccc(F)cc3)nn2C)C1 returned mHTT CaM bind inactive and Pf apPOL block inactive.
For COc1ccc(/C=C/c2ccccc2)cc1[C@H]1[C@@H]2C=CCC[C@@]2(C)C(=O)N1Cc1ccccc1 the results were mHTT CaM bind inactive and Pf apPOL block inactive.
For CCOc1ccc(CNC(=O)c2cc(NC(C)=O)cc3nc(C)ccc23)cc1 the results were mHTT CaM bind inactive and Pf apPOL block inactive.
CCOc1ccccc1N1CCN(S(C)(=O)=O)CC1 was read as mHTT CaM bind inactive and Pf apPOL block inactive.
`CCOc1cccc2cc(C(N)=O)c(=Nc3ccc(OC)cc3)oc12` gave mHTT CaM bind inactive and Pf apPOL block inactive.
`CCNC(=O)c1nc(-c2ccc(C)cc2)n2c1CCCCC2` gave mHTT CaM bind inactive and Pf apPOL block inactive.
O=c1[nH]c2ccccc2nc1CN1CCN(c2cccc(Cl)c2)CC1 was read as mHTT CaM bind inactive and Pf apPOL block inactive.
`O=[N+]([O-])c1ccc(-c2nc(C=Nc3ccc4c(c3)OCCO4)c(O)o2)cc1` gave mHTT CaM bind inactive and Pf apPOL block inactive.
For COc1ccc2ncc(C#N)c(N3CCC(C(=O)Nc4ccccc4)CC3)c2c1 the results were mHTT CaM bind inactive and Pf apPOL block inactive.
`Cc1ccc(C)c(N2CCN(C(=O)c3ccc4c(c3)N(C)C(=O)C3CCCCN43)CC2)c1` (centres undefined) gave mHTT CaM bind 93.6 and Pf apPOL block inactive.

High-throughput results: PubChem BioAssay, University of Kansas High Throughput Screening Laboratory
